Rows were chosen to be rich in hits. Some 0.82% of all compounds tested hit in one or more screens of this group.
eLon inh: E. coli protease La inhibition; purified E. coli Lon protease, fluorescence polarization; inhibition, % at 7.94 µM; 360,000 tested, 0.42% active; in the data active = inhibition above about 13%, passing the limit was not always enough;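 also: 0% = enzyme with probe and DMSO and 100% = no enzyme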
Target sequence (P0A9M0 whole entry, looked up): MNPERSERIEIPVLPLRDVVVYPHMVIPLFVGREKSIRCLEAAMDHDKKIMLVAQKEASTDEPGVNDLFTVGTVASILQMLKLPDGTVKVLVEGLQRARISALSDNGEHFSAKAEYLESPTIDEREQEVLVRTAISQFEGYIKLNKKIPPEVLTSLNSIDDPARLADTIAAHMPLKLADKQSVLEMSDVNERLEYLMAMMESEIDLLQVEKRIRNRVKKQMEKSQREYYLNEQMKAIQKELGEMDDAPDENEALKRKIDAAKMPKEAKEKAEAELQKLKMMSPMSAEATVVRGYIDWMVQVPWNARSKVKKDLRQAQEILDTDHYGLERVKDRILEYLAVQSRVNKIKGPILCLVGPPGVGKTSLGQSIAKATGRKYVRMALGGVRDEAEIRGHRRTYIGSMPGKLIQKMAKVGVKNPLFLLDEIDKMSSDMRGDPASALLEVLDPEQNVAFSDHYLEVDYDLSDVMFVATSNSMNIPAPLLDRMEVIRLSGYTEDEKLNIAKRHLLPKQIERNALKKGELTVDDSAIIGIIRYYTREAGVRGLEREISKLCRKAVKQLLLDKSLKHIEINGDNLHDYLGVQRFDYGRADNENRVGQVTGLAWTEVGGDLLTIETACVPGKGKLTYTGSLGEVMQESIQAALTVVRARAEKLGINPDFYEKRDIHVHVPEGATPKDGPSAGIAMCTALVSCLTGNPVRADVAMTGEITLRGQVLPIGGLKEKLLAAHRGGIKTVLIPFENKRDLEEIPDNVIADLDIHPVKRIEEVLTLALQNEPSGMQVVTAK
Cardiac RTF inh: cardiac RTF calcium desensitization | P19429+P45379 | 340,000 tested, 0.12% active | IANBD-labeled cardiac RTF, Ca2+ fluorescence | inhibition, % at 7.15 µM | AID 493244;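 active = inhibition above the mean inhibition of all tested compounds plus 3 SD, cut at about 17% in these data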;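 also: assay run at fixed EC70 calcium of 1.6 mM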
Keap1-Nrf2 PPI: inhibitors of human Keap1-Nrf2 protein-protein interaction. 340,000 tested, 0.15% active. Q14145. Keap1 Kelch-Nrf2 peptide fluorescence polarization, 1536-well. inhibition, % at 9.4 µM; in the data active = inhibition above about 12%;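 also: human Keap1 Kelch domain with fluorescein labeled Nrf2 9mer peptide probe; 0% = neutral control wells and 100% = peptide positive control; higher means more block of Keap1 binding to Nrf2 peptide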
RTF Ca sens act: cardiac RTF calcium sensitization | P19429+P45379 | IANBD-labeled TnC RTF fluorescence at EC20 calcium; 0% EC20 calcium, 100% full calcium | activation, % at 7.2 µM | 340,000 tested, 0.24% active;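 active = activation above the mean over all tested compounds plus 3 SD, cut at about 30% in these data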;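 also: rise in fluorescence read as greater calcium sensitivity of cardiac thin filaments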
LANA DNA inh: KSHV C-LANA DNA binding inhibition; 340,000 tested, 0.078% active; inhibition, % at 9 µM; MBP-C-LANA/FAM-LBS DNA binding, fluorescence polarization;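 active = highest replicate inhibition at or above 60% at 9 µM, even if other replicates fall short; inactive = all replicates below 60% inhibition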;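 also: 0% = neutral control wells and 100% = 4 µM acridine orange control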
The depositor's hits bear a star; i = inactive; ? = inconclusive; . = not tested or not shown; + = active, no number.

SMILES	eLon inh	Cardiac RTF inh	Keap1-Nrf2 PPI	RTF Ca sens act	LANA DNA inh
O=C(O)C1Nc2c(O)cccc2C2C=CCC12 (stereo not given)	9	34*	2	-31	13
Nc1c(C(=O)c2ccc(Cl)cc2)sc2nsc(SCCN3CCOCC3)c12	-57	-21	-7	33*	0
CCOC(=O)/C(C#N)=C\C=C1C=CN(C)C=C1	i	-76	-143	59*	-43
CC1(c2nnnn2Cc2ccccc2)CCC(=O)N1Cc1cccc(C(F)(F)F)c1 (stereo not given)	-4	.	.	.	.
Cc1cc(/C=C2\SC(=S)N(C)C2=O)c(C)n1-c1ccccc1O	-181	-44	-12	44*	5
CCN(CC)c1ccc2cc(C(=O)NCc3ccc(F)cc3)c(=N)oc2c1	-20	-82	-241	267*	-25
Nc1nc2ccc(Cl)cc2cc1C(=O)NCc1ccc(Oc2ccccc2)cc1	-2	.	.	.	.
N=C1/C(=C\c2coc3ccc(O)cc3c2=O)C(=O)N=C2SC=CN12	-233	-218	-8	152*	27
COc1ccc(C)cc1NC(=O)CC1COc2ccccc2O1 (stereo not given)	4	-14	-1	67*	-1
COc1ccccc1N1C(C)=CC(=C(C#N)c2nc3ccccc3s2)C=C1C	-5	-44	2	53*	2
O=C(Nc1ccc(N2CCOCC2)cc1)Nc1ccc2nc(-c3ccco3)c(-c3ccco3)nc2c1	3	-6	3	-1	1
Cc1noc(NS(=O)(=O)c2ccc(NC(=O)COc3ccccc3)cc2)c1C	-4	-5	-5	6	1
Nc1c(C(=O)N/N=C/c2cccnc2)oc2nc(-c3ccccc3)cc(-c3ccco3)c12	-41	.	-6	.	1
Cc1ccc(CN(C)C(=O)COc2ccc(S(=O)(=O)N3CCCC3)cc2[N+](=O)[O-])c(C)c1	5	-6	-2	4	-2
Cc1cc(C)cc(N=Cc2[nH]c3ccc(Br)c(Cl)c3c2O)c1	-9	-88	-1	64*	2
O=C(Nc1ccc(F)c(Cl)c1)c1cc(C2CCCN(C(=O)c3cccs3)C2)on1 (stereo not given)	-5	.	.	.	.
CCCCNC(=O)Cn1c(=O)c2c(ncn2CCC(C)C)n(Cc2ccccc2)c1=O	6	-16	-1	3	2
COc1ccc(C(=O)N2CCN(c3ccccc3Cl)CC2)cc1S(=O)(=O)NC1CC1	-6	0	-3	2	-2
O=c1[nH][nH]c2c1[C@H](c1ccccc1)O[C@H](C1CCCCC1)C2	2	.	.	.	.
CC(C)C[C@@H](CNCC(=O)[C@H](Cc1c[nH]c2ccccc12)NC(=O)c1[nH]cnc1C(=O)N[C@@H](C)CN)NC(=O)c1nc[nH]c1C(=O)N[C@@H](C)C(=O)O	8	-7	0	-4	-1
CN1\C(=C/C=C/C=C/C=[N+](C)C)C(C)(C)c2ccccc21	-130	-411	-36	218*	-10
Nc1cc(C(=O)O)c(N)c2c1C(=O)c1ccccc1C2=O	51*	-9	?	5	43
CS/C(=N\S(=O)(=O)c1ccc(N)cc1)NS(=O)(=O)c1cccs1	-4	-5	7	-3	113*
CCCCOc1ccccc1C1NC(=O)NC(C)=C1C(=O)OCCOC (stereo not given)	4	3	-5	12	-1
O=C1C(Sc2ccccc2)=C[C@@]2(O)CC[C@@H](O)[C@]1(Sc1ccccc1)[C@H]2O	-3	.	.	.	.
SMILES	eLon inh	Cardiac RTF inh	Keap1-Nrf2 PPI	RTF Ca sens act	LANA DNA inh
CC1CCN(c2ccc3c(c2)S(=O)(=O)c2cccc(C(=O)NCc4ccc(F)cc4)c2C3=O)CC1	-16	3	4	105*	27
COc1ccc(CCNC(=O)COC(=O)C23CC4CC(CC(Br)(C4)C2)C3)cc1	6	4	-2	2	0
Cc1ccc(S(=O)(=O)N2CCCCC2)cc1NC(=O)CSc1nc(N)cc(=O)[nH]1	-2	0	-3	-5	0
COc1ccc(-n2c(C)cc(/C=C3\SC(=S)N(Cc4ccco4)C3=O)c2C)cc1	-207	-27	-5	31*	3
CCNC(=O)C1(C)CCCN1Cc1cccc(C(F)(F)F)c1 (stereo not given)	-3	.	.	.	.
Cc1c(CN2CCCC(C)C2)c(O)n(CCO)c(=O)c1C#N (stereo not given)	3	4	-3	35*	0
CCOC(=O)CNC(=O)c1c(C)nn(C)c1Cl	-1	5	-2	0	-1
CCOC(=O)C1CCCN(C(=O)C2COc3ccccc3O2)C1 (stereo not given)	1	-16	-5	0	0
Oc1cc2c(cc1O)[C@H]1c3ccc(O)c(O)c3OC[C@@]1(O)C2	0	-3	-3	-1	5
N#C/C(=C\c1ccc(N2CCCCC2)o1)C(N)=O	-426	-58	-57	56*	-18
CCOC(=O)[C@H]1[C@H]2COc3ccccc3[C@@H]2N2C(=O)CN(Cc3ccc(C)cc3)C(=O)[C@@]12C	-14	-62	8	19	61*
O=C1/C(=C\c2cc([N+](=O)[O-])ccc2O)SC(=S)N1Cc1ccc(Cl)cc1	-236	-183	-29	135*	-6
Cc1nc2ccc(Cl)cc2nc(C)/c1=N\O	-6	3	-21	34*	13
CCn1c(=N)n(CC(O)c2ccco2)c2ccccc21 (stereo not given)	5	3	-3	4	2
O=C1C=CC(=O)c2c(O)c(CO)c(CO)c(O)c21	134	36*	9	-32	31
N[C@@H](C(=O)N[C@@H]1C(=O)N2C(C(=O)O)=C(Cl)CS[C@H]12)c1ccccc1	4	-16	-2	4	7
Cn1ccnc1SCC(=O)c1cc2ccccc2o1	-14	-11	-3	0	-3
Cn1c2c(c(=O)n(C)c1=O)C(C(F)(F)F)(C(F)(F)F)N=C(CCC1CCCCC1)N2	8	-2	-1	45*	-1
COc1ccc(C(=O)NCc2ccc3c(c2)cc(C)n3C)cc1	15*	-6	2	7	0
CC1CCCCC12NC(=O)N(CC(=O)N1CCN(C(=O)c3ccco3)CC1)C2=O (stereo not given)	-8	-15	-2	3	0
CCN(CC)c1ccc2cc(-c3nc4ccccc4[nH]3)c(=O)oc2c1	-193	i	-16	+	21
O=C(/C=C/c1ccccc1)OCCN1C(=O)c2ccccc2C1=O	-3	-8	-1	-4	1
COc1ccc(CC(N)c2csc(NC(=O)c3cccc(OC(F)(F)F)c3)n2)cc1 (stereo not given)	7	.	.	.	.
Cc1nnc(N2CCOCC2)c2nn(-c3cccc(Cl)c3)c(C)c12	-24	-38	1	33*	2
O=c1[nH]c2ccccc2nc1/C=C(\O)c1cccs1	-119	-74	-15	61*	-16
O=C(O)c1cc(S(=O)(=O)N2CCCCC2)ccc1N1CCOCC1	-8	-2	-4	-2	-1
Cc1ccc(S(=O)(=O)Nc2cncnc2NS(=O)(=O)c2ccc(C)cc2)cc1	3	1	-2	0	-2
O=C(O)c1ccc(NS(=O)(=O)c2ccc3c(c2)C2C=CCC2C(c2ccccc2F)N3)cc1 (stereo not given)	-4	-17	-4	1	108*
CCN(CC)c1ccc2c(c1)OC(N)=C(C#N)C2c1cccnc1 (stereo not given)	-391	-197	-76	157*	2
CC1=C(O)C(=O)C(C2=C(O)C(=O)C(C)=C(O)C2=O)=C(O)C1=O	-4	8	-2	-5	61*
